Assay results from PubChem BioAssay (NCATS).
Values joined by “and” are separate entries in the source; they are usually repeats but may differ in a detail not shown here. Equal entries are not always repeated. Results filed as inconclusive are left out. Active and inactive are the calls of the source. Unless noted, the call rests on the fitted dose curve; in most records, active means well fitted curve in the direction sought with a large enough effect; inconclusive means small, poorly fitted or top-dose-only effect, or another doubt; inactive means no such curve, though single readings can be large; an effect the other way counts as inactive or inconclusive.

Key:
[1] = Cell Viability - HepG2 (AID 433; calls by dose curve;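 further: potency means the concentration at half of the fitted maximal effect; cells exposed to compound for 40 hours; potency for ATP loss meaning cytotoxicity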); settings: qHTS
Summary of the method: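 ATP luminescence (CellTiter-Glo) after 40 h compound exposure, 37 °C, HepG2, 1500 cells/well, complete medium. Normalized: DMSO = basal, 100 uM tamoxifen = 100% inhibition. AC50 via standard Hill equation.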

[2] = Cellular Toxicity (caspase-3) Jurkat (AID 655); settings: Jurkat caspase-3 activation, luminescence; caspase-3 activation: at 92.2 µM (top of the series), DMSO = 0%, tamoxifen = 100%;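 further: cells exposed to compound for 16 h at 37 °C before reading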
Summary of the method: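 Luminescent caspase-3/7 readout (aminoluciferin substrate cleavage) in human T-cell leukemia Jurkat cells after 16 hr compound exposure. Concentration-response normalized to DMSO and 100 uM tamoxifen; AC50 by standard Hill equation.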

[3] = Cellular Toxicity (caspase-3) BJ (AID 658); settings: BJ fibroblasts, luminescence, normalized: DMSO 0%, staurosporine 100%; series mostly up to 91.7 µM;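 further: 0% = DMSO basal and 100% = 10 µM staurosporine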
Summary of the method: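 qHTS, BJ fibroblasts, 1000 cells/well; 5 hr preincubation, 16 hr compound, 37 °C; Caspase-Glo 3/7 reagent, 1 hr RT; luminescence. DMSO = 0%, 10 uM staurosporine = 100%. Hill-equation AC50.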

[4] = MultiTox-Fluor Cytotoxicity Assay - LYMP1-002 - Live Cells (AID 955); settings: LYMP1-002 lymphoblastoid live-cell protease fluorescence viability; series mostly up to 46.1 µM; further: on the % scale 0 is the no-effect control and ±100 the full control effect
Summary of the method: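 After 16 h compound exposure at 37 C, live LYMP1-002 lymphoblastoid cells (2500/well) were quantified by cleavage of cell-permeant GF-AFC substrate, read at 405/510 nm after 60 min. Concentration-response fitted with Hill equation for AC50.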

[5] = Cell Viability - LYMP2-004 (AID 966); settings: LYMP2-004 lymphoblastoid cell viability, qHTS; series mostly up to 92.2 µM;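 further: plate controls were DMSO only for no effect and tetraoctylammonium bromide control for full effect; nearly all actives have a fitted effect of over 65% in size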
Summary of the method: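 AC50 values come from Hill modelling of concentration-dependent loss of intracellular ATP, measured by CellTiter-Glo luminescence. Human LYMP2-004 lymphoblastoid cells (2500/well) were exposed to compound for 24 h at 37 C.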

[6] = Cell Viability - LYMP2-023 (AID 975); settings: LYMP2-023 lymphoblastoid cell viability; series mostly up to 92.2 µM;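 further: cellular ATP measured by luciferase luminescence as viability proxy; plate controls were DMSO only for no effect and 92 µM tetraoctylammonium bromide control for full effect; nearly all actives have a fitted effect of over 55% in size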
Summary of the method: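 Intracellular ATP, read by CellTiter-Glo luminescence, reports viability after 24 hr compound exposure at 37 C. 2500 lymphoblastoid cells/well (LYMP2-023) seeded 5 hr beforehand; Hill fits give AC50; positive control tetraoctylammonium bromide.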

[7] = Cell Viability - LYMP2-025 (AID 976); settings: LYMP2-025 lymphoblastoid cell viability; series mostly up to 92.2 µM;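 further: plate controls were DMSO only for no effect and tetraoctylammonium bromide control for full effect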
Summary of the method: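 Cytotoxicity read as loss of intracellular ATP (luciferase luminescence) after 24 h compound treatment at 37 C. Uses LYMP2-025 lymphoblastoid cells in 1536-well format; Hill-equation modelling gives AC50; tetraoctylammonium bromide as positive control.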

[8] = Cell Viability - LYMP2-012 (AID 982); settings: LYMP2-012 lymphoblastoid cell viability qHTS; series mostly up to 92.2 µM;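 further: cellular ATP by luciferase luminescence where a drop means cytotoxicity; cells exposed to compound for one day before reading; 0% = DMSO only and full loss = 92 µM tetraoctylammonium bromide; nearly all actives have a fitted effect of over 55% in size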
[9] = Cell Viability - LYMP2-014 (AID 983); settings: LYMP2-014 lymphoblastoid cells, viability qHTS; series mostly up to 92.2 µM;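 further: plate controls were DMSO only for no effect and 92 µM tetraoctylammonium bromide for full effect; nearly all actives have a fitted effect of over 50% in size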
Summary of the method: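 Intracellular ATP loss, read by luciferase luminescence, measures acute cytotoxicity after 24 h compound exposure of lymphoblastoid LYMP2-014 cells (2500/well, 37 C). Concentration-response data fitted to the Hill equation for AC50.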

[10] = Cell Viability - LYMP2-016 (AID 984); settings: LYMP2-016 lymphoblastoid cell viability, qHTS; series mostly up to 92.2 µM; further: on the % scale 0 is the no-effect control and ±100 the full control effect; nearly all actives have a fitted effect of over 55% in size
Summary of the method: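 qHTS, 1536-well: 2500 LYMP2-016 cells/well, 5 hr 37 C, compound added, 24 hr 37 C, CellTiter-Glo 30 min RT, luminescence. Tetraoctylammonium bromide positive control. AC50 via Hill fit.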

[11] = Cell Viability - LYMP2-020 (AID 986); settings: series mostly up to 92.2 µM;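 further: plate controls were DMSO only for no effect and tetraoctylammonium bromide at 92 µM for full effect; nearly all actives have a fitted effect of over 55% in size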
Summary of the method: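 Cytotoxicity in qHTS format: luminescent ATP readout from CellTiter-Glo after 24 h compound exposure at 37 C in complete medium. LYMP2-020 lymphoblastoid cells were seeded at 2500/well; concentration-response data fitted to the Hill equation for AC50.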

[12] = biological target: Vitamin D3 receptor (Homo sapiens) (UniProt P11473); assay: qHTS assay for small molecule agonists of vitamin D receptor signaling (AID 588543; calls by dose curve;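 further: 0% = DMSO basal and 100% = reference agonist control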); settings: HEK293T VDR-UAS-bla, beta-lactamase ratio, 16 h; series mostly up to 76.8 µM
Summary of the method: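 β-lactamase reporter, VDR-UAS-bla HEK293T, agonist mode. Cells plated 5 h at 37 °C, compound titration 16 h at 37 °C, CCF4 dye 2 h RT, ratio 460/530 nm. Hill fit → EC50, efficacy vs 50 nM 1α,25-(OH)2D3.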

[13] = biological target: Retinoic acid receptor RXR-alpha (Homo sapiens) (UniProt P19793); assay: qHTS assay for small molecule antagonists of retinoid X receptor alpha signaling (AID 588546; active means well fitted inhibition curve with a large enough effect in the signal ratio, with a control signal flat, not every such curve was filed as active; the % refers to the signal ratio;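 further: cells stimulated with 9-cis-retinoic acid as agonist; on the % scale 0 is the no-effect control and ±100 the full control effect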); settings: HEK293T RXRa-UAS-bla, beta-lactamase ratio, antagonist mode
Summary of the method: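 Beta-lactamase reporter inhibition, read as CCF4 fluorescence ratio (ex 405, em 460/530 nm) after 2 h at RT. HEK293T UAS-bla cells, 2500/well, were stimulated with 9-cis-RA at 500 or 100 nM final alongside test compound for 18 h at 37 C.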

[14] = Cell Viability - N2a (AID 540); settings: N2a mouse neuroblastoma cell viability; activity change, negative = cytotoxicity: at 92.2 µM (top of the series);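 further: plate controls were DMSO alone for no effect and tamoxifen control for full effect; nearly all actives have a fitted effect of over 45% in size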
Summary of the method: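 CellTiter-Glo ATP luminescence, read 20 min after reagent at room temperature, reported viability following 40 h compound treatment at 37 °C. N2a mouse neuroblastoma cells seeded 1500/well; Hill equation gave AC50.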

[15] = Cell Viability - LYMP2-011 (AID 969); settings: LYMP2-011 lymphoblastoid cells viability; series mostly up to 92.2 µM;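 further: 0% = DMSO only and full inhibition = 92 µM tetraoctylammonium bromide; nearly all actives have a fitted effect of over 60% in size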
Summary of the method: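 Cytotoxicity qHTS with ATP content as read-out: lymphoblastoid cells (2500/well) exposed to compound for 24 h at 37 C, then luciferase luminescence measured. Concentration-response data fitted with the standard Hill equation to give AC50.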

[16] = Cell Viability - LYMP2-002 (AID 977); settings: LYMP2-002 lymphoblastoid cell viability, qHTS; series mostly up to 92.2 µM;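 further: plate controls were DMSO only for no effect and 92 µM tetraoctylammonium bromide for full effect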
Summary of the method: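 Human lymphoblastoid cells, 2500/well, complete medium; 5 h 37 C settle; compound 24 h 37 C; CellTiter-Glo, 30 min RT; luminescence. Decrease in ATP = cytotoxicity; AC50 via Hill equation.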

[17] = Cell Viability - LYMP2-022 (AID 987); settings: LYMP2-022 lymphoblastoid cell viability; series mostly up to 92.2 µM
Summary of the method: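 Cytotoxicity read as decreased cellular ATP (CellTiter-Glo luminescence, 30 min room temperature) after 24 hours compound exposure of 2500 lymphoblastoid LYMP2-022 cells/well at 37 C. Concentration-response data fitted with standard Hill equation for AC50.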

[18] = qHTS assay for small molecule activators of the p53 signaling pathway (AID 651743; active means well fitted activation curve with a large enough effect in the signal ratio, not every such curve was filed as active; the % refers to the signal ratio; further: % of control where 0% means no effect); settings: HCT-116 p53RE-bla, beta-lactamase FRET ratio, 16 h; activation: stronger effect = higher value
Summary of the method: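 Following 16 hours of compound exposure at 37 C, HCT-116 cells bearing the p53RE-bla reporter were loaded with LiveBLAzer B/G FRET substrate for 2 hours at room temperature and fluorescence intensity was recorded.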

[19] = qHTS assay for cell viability of HEK293 cells (AID 743288); settings: ATP luminescence (CellTiter-Glo), 18 h, stronger effect = lower value; further: on the % scale 0 is the no-effect control and ±100 the full control effect; nearly all actives have a fitted effect of over 50% in size
Summary of the method: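 ATP luminescence (CellTiter-Glo) reports metabolically competent cell number after parental HEK293 cells, 2,000/well, were treated with DMSO-dissolved compounds for 18 h at 37 C; reagent incubation 30 min, room temperature.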

[20] = biological target: Voltage-gated inwardly rectifying potassium channel KCNH2 (Homo sapiens) (UniProt Q12809); assay: qHTS Assay for Small Molecule Inhibitors of the Human hERG Channel Activity (AID 588834); settings: U2OS BacMam hERG, FluxOR thallium flux fluorescence; series mostly up to 92.2 µM;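 further: top concentration of the series differs between compounds; on the % scale 0 is the no-effect control and ±100 the full control effect; lower thallium flux fluorescence means stronger hERG block; nearly all actives have a fitted effect of over 50% in size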
Summary of the method: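 Thallium-flux (FluxOR) read-out on FDSS: fluorescence read 10 s before and 2 min after stimulation buffer. hERG-BacMam-transduced U2OS cells, compound exposure about 10 min. AC50 by standard Hill equation.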

Sequence of Vitamin D3 receptor (Homo sapiens) (P11473 whole entry, looked up): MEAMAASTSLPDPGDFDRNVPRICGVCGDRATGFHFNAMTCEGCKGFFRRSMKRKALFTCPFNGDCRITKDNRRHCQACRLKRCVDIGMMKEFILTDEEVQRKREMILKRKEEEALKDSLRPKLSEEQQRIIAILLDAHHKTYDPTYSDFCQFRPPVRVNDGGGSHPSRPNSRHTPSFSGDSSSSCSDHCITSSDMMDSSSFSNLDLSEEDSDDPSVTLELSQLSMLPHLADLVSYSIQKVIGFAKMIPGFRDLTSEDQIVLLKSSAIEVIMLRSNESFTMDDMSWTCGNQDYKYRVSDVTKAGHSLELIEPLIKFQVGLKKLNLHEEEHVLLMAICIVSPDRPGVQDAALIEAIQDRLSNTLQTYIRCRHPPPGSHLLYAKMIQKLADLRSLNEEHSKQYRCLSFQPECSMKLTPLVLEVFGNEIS
Sequence of Voltage-gated inwardly rectifying potassium channel KCNH2 (Homo sapiens) (Q12809 whole entry, looked up): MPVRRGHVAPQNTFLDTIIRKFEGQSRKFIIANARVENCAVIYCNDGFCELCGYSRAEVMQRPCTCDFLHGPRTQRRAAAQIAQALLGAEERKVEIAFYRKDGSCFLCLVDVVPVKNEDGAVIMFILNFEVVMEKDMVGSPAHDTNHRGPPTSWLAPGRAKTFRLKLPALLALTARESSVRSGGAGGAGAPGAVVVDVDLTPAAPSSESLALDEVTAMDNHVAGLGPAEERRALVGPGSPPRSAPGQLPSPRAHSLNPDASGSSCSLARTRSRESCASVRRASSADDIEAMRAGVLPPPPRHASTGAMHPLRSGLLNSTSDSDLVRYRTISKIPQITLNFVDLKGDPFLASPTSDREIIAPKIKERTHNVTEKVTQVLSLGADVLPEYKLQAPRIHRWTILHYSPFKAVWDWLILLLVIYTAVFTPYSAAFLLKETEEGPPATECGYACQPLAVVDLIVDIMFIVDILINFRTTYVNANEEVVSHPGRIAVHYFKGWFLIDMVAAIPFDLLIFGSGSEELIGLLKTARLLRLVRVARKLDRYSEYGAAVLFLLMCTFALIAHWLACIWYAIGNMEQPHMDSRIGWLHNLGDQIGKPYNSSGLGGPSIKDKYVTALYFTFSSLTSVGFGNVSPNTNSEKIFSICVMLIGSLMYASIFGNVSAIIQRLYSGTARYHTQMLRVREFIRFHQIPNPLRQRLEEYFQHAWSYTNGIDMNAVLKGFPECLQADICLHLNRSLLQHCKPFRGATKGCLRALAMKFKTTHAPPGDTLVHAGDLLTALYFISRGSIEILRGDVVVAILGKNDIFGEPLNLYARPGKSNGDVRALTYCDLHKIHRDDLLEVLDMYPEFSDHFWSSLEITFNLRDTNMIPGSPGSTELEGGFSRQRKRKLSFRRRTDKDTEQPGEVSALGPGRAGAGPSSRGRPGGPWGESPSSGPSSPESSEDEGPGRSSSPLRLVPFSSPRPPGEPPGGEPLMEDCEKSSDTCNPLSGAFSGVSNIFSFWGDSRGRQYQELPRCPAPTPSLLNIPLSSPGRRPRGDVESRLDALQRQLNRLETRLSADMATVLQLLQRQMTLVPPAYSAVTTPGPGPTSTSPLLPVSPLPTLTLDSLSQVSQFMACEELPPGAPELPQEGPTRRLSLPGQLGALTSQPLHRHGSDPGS
Sequence of Retinoic acid receptor RXR-alpha (Homo sapiens) (P19793 whole entry, looked up): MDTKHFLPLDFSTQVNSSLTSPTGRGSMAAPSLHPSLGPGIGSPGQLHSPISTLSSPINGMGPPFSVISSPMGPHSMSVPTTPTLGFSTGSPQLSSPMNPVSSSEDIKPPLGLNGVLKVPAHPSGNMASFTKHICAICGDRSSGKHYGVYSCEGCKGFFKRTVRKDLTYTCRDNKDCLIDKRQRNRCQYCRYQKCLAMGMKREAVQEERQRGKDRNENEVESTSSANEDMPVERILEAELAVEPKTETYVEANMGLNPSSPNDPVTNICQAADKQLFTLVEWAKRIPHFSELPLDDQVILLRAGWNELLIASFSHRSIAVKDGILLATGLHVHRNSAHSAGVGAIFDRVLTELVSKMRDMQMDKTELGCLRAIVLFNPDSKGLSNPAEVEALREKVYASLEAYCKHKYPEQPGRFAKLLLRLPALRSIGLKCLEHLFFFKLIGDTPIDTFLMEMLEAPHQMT

CC1CC(=O)O1 (centres undefined)
inactive: Potency [1] > 92 µM | caspase-3 activation [2] -1.79% | outcome [3] | outcome [4] | Potency [5] | Potency [6] | Potency [7] | Potency [8] | Potency [9] | Potency [10] | Potency [11] | outcome [12] | max response [13] 4.5%

C=CC#N
inactive: Potency [1] > 92 µM | Potency [14] | caspase-3 activation [2] -0.0463% | outcome [3] | Potency [5] | Potency [15] | Potency [6] | Potency [16] | Potency [8] | Potency [9] | Potency [10] | Potency [11] | Potency [17] | outcome [12] | max response [13] 19% | activation [18] -2.66% | max response [19] -18.6%

Nc1ccc(Oc2ccc(N)cc2)cc1
inactive: Potency [1] > 92 µM | Potency [14] | caspase-3 activation [2] 3.63% | outcome [4] | Potency [5] | Potency [15] | Potency [6] | Potency [8] | Potency [9] | Potency [11] | Potency [17] | max response [13] 4.6% and -3% | Potency [20] | activation [18] -4.54% and -10.7% | max response [19] -1.7% and -3.88%

NNC(N)=S
inactive: Potency [1] > 92 µM | outcome [3] | Potency [5] | Potency [6] | Potency [7] | Potency [16] | Potency [9] | Potency [10] | Potency [11] | Potency [17] | outcome [12] | Potency [20] | activation [18] -3.14% | max response [19] 1.66%

CN(C)C(=O)Nc1ccc(Cl)cc1
inactive: Potency [1] > 92 µM | Potency [14] | caspase-3 activation [2] -0.0397% | outcome [4] | Potency [5] | Potency [15] | Potency [6] | Potency [16] | Potency [8] | Potency [9] | Potency [10] | Potency [11] | Potency [17] | outcome [12] | max response [13] -0.754% and 1.84% | activation [18] -1.85% and -2.71% | max response [19] 10.7% and -3.59%

OCCCCO
inactive: Potency [1] > 92 µM | caspase-3 activation [2] -0.218% | outcome [3] | outcome [4] | Potency [5] | Potency [15] | Potency [6] | Potency [7] | Potency [8] | Potency [9] | Potency [11] | Potency [17] | outcome [12] | max response [13] -1.35% | Potency [20] | activation [18] -4.12% | max response [19] -3.14%

Clc1ccc(Cl)c(Cl)c1
inactive: Potency [1] > 92 µM | Potency [14] | caspase-3 activation [2] -0.724% | outcome [3] | outcome [4] | Potency [5] | Potency [15] | Potency [6] | Potency [7] | Potency [16] | Potency [8] | Potency [10] | Potency [11] | outcome [12] | max response [13] 7.63% and -21.3% | Potency [20] | activation [18] -3.13% and -3.99%

ClCC(Cl)CCl
inactive: Potency [1] > 92 µM | Potency [14] | caspase-3 activation [2] 1.95% | outcome [3] | outcome [4] | Potency [5] | Potency [15] | Potency [6] | Potency [7] | Potency [8] | Potency [10] | Potency [11] | Potency [17] | outcome [12] | max response [13] 11.2% and -5.45% | Potency [20] | activation [18] 2.35% and -2.96%

ClC(Cl)Br
inactive: Potency [1] > 92 µM | Potency [14] | caspase-3 activation [2] 0.703% | outcome [3] | outcome [4] | Potency [5] | Potency [15] | Potency [6] | Potency [7] | Potency [16] | Potency [8] | Potency [10] | Potency [11] | Potency [17] | outcome [12] | max response [13] 5.56% | Potency [20] | max response [19] 7.42%

CC(Cl)(Cl)Cl
inactive: Potency [1] > 92 µM | Potency [14] | caspase-3 activation [2] -0.991% | outcome [3] | Potency [15] | Potency [6] | Potency [7] | Potency [16] | Potency [17] | outcome [12] | max response [13] 5.12% and 15.9% | Potency [20] | activation [18] -0.56% and -3.67%

COc1ccccc1N
inactive: Potency [1] > 92 µM | Potency [14] | caspase-3 activation [2] 5.87% | outcome [3] | outcome [4] | Potency [5] | Potency [15] | Potency [6] | Potency [7] | Potency [16] | Potency [9] | Potency [10] | Potency [11] | Potency [20] | max response [19] -0.892%

CCCCCCCCCCCCCl
inactive: Potency [1] > 92 µM | caspase-3 activation [2] 1.16% | Potency [5] | Potency [15] | Potency [6] | Potency [7] | Potency [16] | Potency [9] | Potency [10] | Potency [11] | Potency [17] | outcome [12] | max response [13] -4.83% | Potency [20] | activation [18] -1.06% | max response [19] -0.903%

CCCCCOC(=O)c1ccccc1C(=O)OCCCCC
inactive: Potency [1] > 92 µM | Potency [14] | caspase-3 activation [2] 0.132% | outcome [3] | Potency [5] | Potency [15] | Potency [7] | Potency [16] | Potency [8] | Potency [9] | Potency [10] | Potency [17] | outcome [12] | max response [13] -6.11% | activation [18] -1% and 1.8% | max response [19] 4.12% and -1.01%

O=S(=O)(Cl)c1ccccc1
inactive: Potency [1] > 92 µM | Potency [14] | caspase-3 activation [2] 0.656% | outcome [3] | outcome [4] | Potency [5] | Potency [15] | Potency [6] | Potency [7] | Potency [16] | Potency [8] | Potency [9] | Potency [10] | Potency [11] | Potency [17] | outcome [12] | max response [13] -0.573% and -10.4% | Potency [20] | max response [19] 1.81% and -4.13%
